Screening data as filed in PubChem.
Rows were chosen to be rich in hits. Some 12% of all compounds tested hit in one or more screens of this group.
Sfp inh: blocks B. subtilis Sfp PPTase activity; Q9F4F7; Biochemical Sfp PPTase activity, qHTS; Potency, µM, for the others: largest response in the series, negative = inhibition, most hits filed as inhibitors; 3.5% of 310,000 active; AID 1490;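 note: the enzyme is Sfp with the accession as filed and its product quenches rhodamine fluorescence; 0% = enzyme reaction without inhibitor and -100% = no enzyme wells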
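After 15 min at room temperature with compound, 15 nM Sfp received 5 uM rhodamine-CoA plus 12.5 uM BHQ-2-ybbR (50 mM Hepes pH 7.6, 10 mM MgCl2). Rate came from the fluorescence difference over 30 min, ex 525/em 598 nm.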
L3MBTL1 block: inhibitors of human L3MBTL1 | 0.66% of 230,000 active | AlphaScreen L3MBTL1–H3K9me1 peptide binding | Potency, µM (top dose mostly 57.1 µM), for inactives: top-dose activity, negative = inhibition, usual class: inhibitors; note: % is set by controls: 0 for no effect and ±100 for the full control effect; nearly all actives have a fitted effect of over 60% in size
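Read-out is AlphaScreen signal from streptavidin donor and nickel chelate acceptor beads (10 ug/mL final each) bridging L3MBTL1 (50 nM) and biotinylated K9-monomethylated H3(1-15) peptide (75 nM), after 30 min compound exposure at room temperature.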
G9a block: G9a (human) methyltransferase inhibition | Potency, µM (top dose mostly 102 µM), without a hit: at the highest dose activity, negative = inhibition, most hits filed as inhibitors | 8.8% of 350,000 active | G9a H3K9 monomethylation, AlphaScreen, 2 h; note: % is set by controls: 0 for no effect and ±100 for the full control effect; nearly all actives have a fitted effect of over 75% in size
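Compounds were preincubated with 20 nM G9a for 15 min, after which biotinylated H3K9 peptide (500 nM) and SAM (20 uM) started a 2 h room-temperature reaction. Monomethylated product was quantified by antibody-based AlphaScreen chemiluminescence.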
BAZ2B inh: inhibitors of human BAZ2B bromodomain. Q9UIF8. AlphaScreen BAZ2B-H3K14Ac peptide displacement. Potency, µM (highest dose often 114 µM), without a hit: at the highest dose activity change, negative = inhibition, usual class: inhibitors. 4.4% of 360,000 active. AID 504333; note: % is set by controls: 0 for no effect and ±100 for the full control effect; nearly all actives have a fitted effect of over 60% in size
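BAZ2B (50 nM) with biotin-H3(5-23)K14Ac peptide (50 nM) in PBS pH 7.4, 0.01% Tween-20, preformed 30 min, then compound 30 min at room temperature; top concentration 110uM. AlphaScreen streptavidin donor/nickel chelate acceptor beads (10 ug/mL final), 20 min dark, signal read.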
HP1b chromo inh: inhibitors of HP1-beta chromodomain binding to methylated histone tails | P83916 | AlphaScreen HP1-beta / biotin-H3K9me3 peptide binding | Potency, µM (titrated, usually from 114 µM), without a hit: top-dose activity change, negative = inhibition, usual class: inhibitors | 0.56% of 390,000 active | AID 540317; note: nearly all actives have a fitted effect of over 70% in size
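HP1-beta protein (50 nM final) preincubated 30 min at room temperature with biotinylated H3(1-18)K9me3 peptide (50 nM) in PBS pH 7.4, 0.01% Tween-20, then compound added for 30 min. AlphaScreen streptavidin donor/nickel chelate acceptor beads (10 ug/mL final), 30 min dark, luminescence read.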
JMJD2A Tudor: inhibitors of human JMJD2A Tudor domain; AID 504339; 4.4% of 390,000 active; Potency, µM (doses to about 114 µM), inactives show at the highest dose activity change, negative = inhibition, most hits filed as inhibitors; AlphaScreen JMJD2A-Tudor / H3K4me3 peptide binding; note: % is set by controls: 0 for no effect and ±100 for the full control effect; nearly all actives have a fitted effect of over 50% in size
The depositor's hits bear a star; ? = inconclusive; · = no result given; ! = repeats disagree; [ ] = another dose, or the depositor's remark. Calls come from the whole dose curve; as a rule, active = well fitted curve in the direction sought with a large enough effect; inconclusive = small, poorly fitted or top-dose-only effect, or another doubt; inactive = no such curve, though single readings can be large; an effect the other way counts as inactive or inconclusive. Potency is the fitted concentration of half-maximal effect.

SMILES	Sfp inh	L3MBTL1 block	G9a block	BAZ2B inh	HP1b chromo inh	JMJD2A Tudor
O=c1/c(=C\c2cc([N+](=O)[O-])cc([N+](=O)[O-])c2O)sc2nc3ccccc3n12	22µM*	·	6.3µM*	50µM*	?	20µM*
Cc1ccc2c(c1)c1c3n2CCN(C(=O)c2ccc(C(F)(F)F)cc2)C3CCC1 (centres undefined)	·	·	?	28µM*	-7%	?
CC(C)CNC(=O)C1Nc2ccc(OC(F)(F)F)cc2C2C=CCC12 (centres undefined)	·	·	·	·	2%	?
COc1ccc2sc(-c3ccccc3OC)c(-c3ccc(OCCN(C)C)cc3)c2c1	·	-9%	·	·	-35%	50µM*
CCc1nnc(NC(=O)C2CC(=O)N(C3CCCC3)C2)s1 (centres undefined)	-4%	·	?	8%	13%	2%
O=C1[C@@H]2C(Cc3ccc(O)cc3)NC3(C(=O)Nc4ccc(F)cc43)[C@@H]2C(=O)N1c1ccccc1 (some centres undefined)	-1%	-8%	79µM*	-37%	-17%	79µM*
Cc1nnc(N2CCN(c3ccccc3F)CC2)c2c1nnn2Cc1ccc(F)cc1	·	·	9%[59 µM]	-9%	41%	-5%
Cc1ccc(NC(=O)c2cccnc2)cc1C	13%	6%[2.29 µM]	-10%[0.501 µM]	4%	23%	-11%
C#CCOCCOCCOCCNc1nc(N2CCN(C(=O)CCCCCCCCCCNC(=O)[C@H](CO)n3cc(CCCCCN)nn3)CC2)nc(N2CCN(C(=O)CCCCCCCCCCNC(=O)[C@H](CCCN=C(N)N)n3cc(C[C@@H](C)CC)nn3)CC2)n1	·	-2%	3%[2.33 µM]	50µM*	·	·
CCS(=O)(=O)n1nc(-c2ccco2)nc1SC	35µM*	·	?	21%	?	28µM*
CCC(=O)OC1C(N(C)C)CC(C)O[C@H]1O[C@H]1[C@H](C)[C@@H](O[C@H]2CC(OC)[C@@H](O)C(C)O2)[C@H](C)C(=O)O[C@@H](CC)[C@](C)(O)[C@@H](O)[C@H](C)C(=O)[C@@H](C)C[C@]1(C)O (some centres undefined)	13%	·	-12%[12.7 µM]	·	·	·
COc1ccc(Nc2nn(-c3ccc(OC(F)(F)F)cc3)nc2C(C)=O)cc1	·	·	23%[59 µM]	-14%	53%	-9%
O=C(NC(=S)Nc1ccc(F)c([N+](=O)[O-])c1)c1ccccc1F	-11%	-11%	45µM*	-34%	25%	-9%
N[C@H](COP(=O)(O)O)C(=O)O	-9%	·	34%[59 µM]	·	·	·
COc1ccc(/C=C2/SC(=S)N(CCCC(=O)Nc3cccc(O)c3)C2=O)cc1	0%	·	?	?	?	?
CCCNc1cc(=S)nc(N)[nH]1	?	-23%	0.63µM*	-30%	?	22µM*
Cc1ccsc1CN(C(=O)c1ccc(Br)cc1)C1CCS(=O)(=O)C1 (centres undefined)	·	·	6%[59 µM]	-12%	25%	-8%
CN(C(=S)Nc1ccccc1)c1ccccc1	9%	9%	-10%	-20%	2%	21%
Cc1cc(C(=O)N/N=C2\CC(=O)c3ccccc32)c(C)n1-c1ccc(F)cc1	1%	·	50µM*	40µM*	28%	-4%[11.4 µM]
CCC1CC(/C(C)=N/NC(N)=O)OC1=O (centres undefined)	20%	·	-10%[59 µM]	-13%	16%	-6%
CN(C)c1ccc(C(CNS(=O)(=O)c2ccc3ccccc3c2)c2c[nH]c3ccccc23)cc1 (centres undefined)	9%	?	10µM*	13µM*	?	28µM*
COC(=O)N1C(C)=Cc2ccccc2C1CC(C)=O (centres undefined)	6%	·	·	·	·	·
O=C(NCc1ccco1)c1cccc(NS(=O)(=O)c2cccc(F)c2)c1	3%	5%	-11%[59 µM]	-27%	26%	-8%
CCC(C)N(C(=O)CSc1nc2ccc(OC)cc2[nH]1)C1CCS(=O)(=O)C1 (centres undefined)	·	-10%	40µM*	8%	19%	-9%
Cn1c(CSCc2ccc(Cl)cc2Cl)n[nH]c1=S	-19%	-7%	·	-7%	3%	-29%
SMILES	Sfp inh	L3MBTL1 block	G9a block	BAZ2B inh	HP1b chromo inh	JMJD2A Tudor
Cc1ccc(S(=O)(=O)Nc2nnc(C(C)(C)C)s2)cc1	-56%	3%	4.5µM*	-6%	-2%	-5%
CC(C)(C)N1C(=O)Cc2c1nc(N)c1c(N)nc(N3CCCCC3CO)c(C#N)c21 (centres undefined)	-12%	?	7.9µM*	40µM*	?	50µM*
CCOc1cc(-c2ccc3c(c2)OCO3)cc(=O)c2c(C)oc(C)c12	32µM*	·	?	?	·	·
COc1ccc(/C=N/NS(=O)(=O)c2ccc(F)cc2)cc1COc1cc(F)ccc1[N+](=O)[O-]	-26%	-5%	6.3µM*	-19%	45%	-9%
COc1ccc(CCNc2ccc(C)cc2)cc1	-4%	·	?	?	?	40µM*
Cc1cccc(C)c1NC(=O)CN1C(=O)S/C(=C\c2cccn2-c2cccc(C(=O)O)c2)C1=O	-17%	-9%	?	79µM*	-11%	50µM*
COc1ccc(-c2nc3cnc(Nc4cccc(OC)c4)nc3n(C)c2=O)cc1	10%	·	11%[0.501 µM]	·	·	·
COc1cc(NC(=S)NCCCN2CCOCC2)cc(OC)c1OC	9%	4%	1%	-8%	20%	-9%
C/C(O)=C(\C#N)c1nnc2n1CCCCC2	?	1%	10µM*	56µM*	9%	?
O=[N+]([O-])c1ccc(CSc2ccc(S(=O)(=O)N3CCOCC3)cn2)cc1	·	-8%	20µM*	-27%	7%	-23%
Cc1oc(C(C)(C)C)cc1C(=O)N1CCCC1C(=O)O (centres undefined)	25%	24%	-5%[59 µM]	-3%	7%	100µM*
Cc1nc(=O)c(-c2ccccc2)c(C)n1-c1ccc(C(=O)O)cc1	4%	5%	?	-7%	22%	-27%
O=C(Nc1ncccc1O)c1ccc(OCC2CCCO2)cc1 (centres undefined)	0%	·	-8%	79µM*	39%	-24%
Cc1cc(NC(=O)/C=C/c2ccccc2Cl)no1	13%	12%	-11%[59 µM]	5%	16%	-22%
O=C(NC1CC(=O)N(c2ccc3c(c2)OCCO3)C1)c1c(F)cccc1Cl (centres undefined)	·	·	13%[59 µM]	-17%	41%	-3%
N#CC1=C(N)Oc2cc(O)ccc2C1c1ccncc1 (centres undefined)	3%	-2%	?	-31%	1%	-5%[11.4 µM]
CCN(C(=O)Cn1nc(Cc2cccnc2)c2ccccc2c1=O)c1cc(C)ccc1C	·	·	1%[59 µM]	-20%	38%	-27%
COc1ccccc1Nc1nc(NCC(C)C)nc(N)c1[N+](=O)[O-]	-11%	-8%	?	?	7%	?
O=c1cc(NCCc2ccccc2)c2ccccc2o1	-1%	10%	3%	2%	5%	50µM*
COc1ccc(C(=O)CCC(=O)Nc2cccc(C(C)=O)c2)cc1	·	·	-1%[59 µM]	5%	33%	-4%
O=C1c2ccccc2C(=O)C1c1ccnc2ccccc12	15%	5%	-12%[59 µM]	3%	79%	79µM*
COc1ccc(C)cc1NC(=O)C(NS(=O)(=O)c1cccc2nsnc12)c1ccccc1 (centres undefined)	·	·	-3%[59 µM]	·	18%	-31%
COc1ccccc1OCCn1c(COc2cc(C)ccc2C)nc2ccccc21	·	·	?	-1%	13%	-14%
